Several values for one entry are separate records, joined by “and”; a condition that tells them apart may be missing. Equal entries are not always repeated. A structure can be active in one record and inactive in another. Activity calls are given as the source filed them. Where a call stands in place of a potency, no number is given. Unless noted, calls follow the shape of the dose curve; as a rule, active = well fitted curve in the direction sought with a large enough effect in the repeat runs; inconclusive = weak or mixed curves; inactive = no such curve, though single readings can be large; an effect the other way counts as inactive or inconclusive.
Columns and labels:
[1] = qHTS assay to identify small molecule antagonists of the thyroid receptor (TR) signaling pathway - cell viability counter screen (AID 743064); also: nearly all actives have a fitted effect of over 50% in size; also: potency is read from the fitted curve at half-maximal effect
Outline: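 Fluorescence from CellTiter-Fluor, added after 23.5 h exposure at 37 °C, reported viability of GH3.TRE-Luc cells co-treated with compound and 1 nM T3. Measured in the same wells as the luciferase TR readout.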

[2] = target: Estrogen receptor (Homo sapiens) (UniProt P03372); assay: qHTS assay to identify small molecule antagonists of the estrogen receptor alpha (ER-alpha) signaling pathway (AID 743069; active = well fitted curve in the direction sought with a large enough effect in the signal ratio in the repeat runs, not every such curve was filed as active; inconclusive = weak or mixed curves, or effect the other way; inactive = no such curve, though single readings can be large or run the other way; the % refers to the signal ratio; also: potency is read from the fitted curve at half-maximal effect)
Sequence of Estrogen receptor (Homo sapiens) (P03372 whole entry, looked up): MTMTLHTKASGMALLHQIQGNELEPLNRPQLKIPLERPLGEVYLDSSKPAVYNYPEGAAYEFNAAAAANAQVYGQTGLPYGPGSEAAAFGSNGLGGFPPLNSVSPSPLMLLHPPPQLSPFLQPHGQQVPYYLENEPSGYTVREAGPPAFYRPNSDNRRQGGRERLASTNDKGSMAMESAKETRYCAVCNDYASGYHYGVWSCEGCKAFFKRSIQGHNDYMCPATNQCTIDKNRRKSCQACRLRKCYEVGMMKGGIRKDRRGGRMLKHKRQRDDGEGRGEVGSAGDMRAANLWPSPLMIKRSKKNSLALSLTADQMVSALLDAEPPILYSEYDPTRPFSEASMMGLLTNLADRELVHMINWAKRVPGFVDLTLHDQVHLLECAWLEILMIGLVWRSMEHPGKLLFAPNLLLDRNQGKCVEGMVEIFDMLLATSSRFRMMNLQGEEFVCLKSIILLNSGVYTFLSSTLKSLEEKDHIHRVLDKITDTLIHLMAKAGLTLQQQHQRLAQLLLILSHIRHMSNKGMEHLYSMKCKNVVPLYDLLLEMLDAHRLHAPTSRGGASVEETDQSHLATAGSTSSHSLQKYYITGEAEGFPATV
Outline: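 Antagonist mode: compounds in DMSO were co-added with 17beta-estradiol to ER-alpha-bla HEK293 cells (2% charcoal-stripped serum) and left 18 h at 37C. Reporter inhibition was measured as FRET fluorescence after 2 h LiveBLAzer substrate at room temperature.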

[3] = qHTS assay to identify small molecule antagonists of the estrogen receptor alpha (ER-alpha) signaling pathway - cell viability counter screen (AID 743074; calls by dose curve;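 also: HEK293 cells carrying ER-alpha-UAS-bla reporter stimulated with 17beta-estradiol; nearly all actives have a fitted effect of over 45% in size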)
[4] = target: Estrogen receptor (Homo sapiens) (UniProt P03372); assay: qHTS assay to identify small molecule agonists of the estrogen receptor alpha (ER-alpha) signaling pathway (AID 743075; calls by dose curve;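 also: HEK293 GripTite cells with ER-alpha and UAS-driven beta-lactamase reporter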; also: potency is read from the fitted curve at half-maximal effect)
[5] = target: Estrogen receptor (Homo sapiens) (UniProt P03372); assay: qHTS assay to identify small molecule agonists of the estrogen receptor alpha (ER-alpha) signaling pathway using the BG1 cell line (AID 743079); also: nearly all actives have a fitted effect of over 20% in size; also: potency is read from the fitted curve at half-maximal effect
[6] = qHTS assay to identify small molecule antagonists of the estrogen receptor alpha (ER-alpha) signaling pathway using the BG1 cell line (AID 743080; calls by dose curve;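 also: BG1 cells stimulated with 17beta-estradiol alongside compound; nearly all actives have a fitted effect of over 25% in size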; also: potency is read from the fitted curve at half-maximal effect)
Outline: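 Readout is ONE-Glo luminescence, taken 30 min at room temperature after reagent addition, preceded by a CellTiter-Fluor viability read; BG1-Luc-4E2 cells had received compound and 17beta-estradiol for 21.5 h at 37 C.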

[7] = qHTS assay to identify small molecule antagonists of the estrogen receptor alpha (ER-alpha) signaling pathway using the BG1 cell line - cell viability counter screen (AID 743081);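 also: compound given together with 17beta-estradiol as the ER stimulus; nearly all actives have a fitted effect of over 45% in size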; also: potency is read from the fitted curve at half-maximal effect
Aromatase (Homo sapiens) = Aromatase (Homo sapiens) (UniProt P11511); assay: qHTS assay to identify aromatase inhibitors (AID 743083); also: nearly all actives have a fitted effect of over 55% in size; also: potency is read from the fitted curve at half-maximal effect
Sequence of Aromatase (Homo sapiens) (P11511 whole entry, looked up): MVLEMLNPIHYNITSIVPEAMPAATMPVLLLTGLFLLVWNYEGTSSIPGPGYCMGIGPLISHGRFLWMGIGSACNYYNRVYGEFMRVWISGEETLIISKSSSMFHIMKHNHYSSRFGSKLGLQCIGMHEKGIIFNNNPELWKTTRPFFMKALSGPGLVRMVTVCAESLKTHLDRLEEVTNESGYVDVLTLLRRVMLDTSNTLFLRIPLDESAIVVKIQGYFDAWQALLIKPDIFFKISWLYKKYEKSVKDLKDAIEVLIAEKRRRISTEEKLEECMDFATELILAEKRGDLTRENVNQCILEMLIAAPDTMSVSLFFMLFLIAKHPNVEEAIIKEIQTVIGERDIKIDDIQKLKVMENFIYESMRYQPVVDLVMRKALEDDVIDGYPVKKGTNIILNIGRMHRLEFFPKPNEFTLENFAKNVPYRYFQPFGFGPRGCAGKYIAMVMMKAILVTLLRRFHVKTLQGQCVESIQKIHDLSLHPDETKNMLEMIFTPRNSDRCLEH

[8] = qHTS assay to identify small molecule antagonists of the thyroid receptor (TR) signaling pathway (AID 743065); also: nearly all actives have a fitted effect of over 55% in size; also: potency is read from the fitted curve at half-maximal effect
Outline: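 Antagonism measured as loss of luciferase signal in GH3 cells stably carrying a TRE-luciferase reporter, co-treated with compound and T3 (1 nM final) for 23.5 h at 37 C. Viability was read in the same well by CellTiter-Fluor.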

[9] = test system: thyroid hormone receptor (rat, GH3 cells); assay: qHTS assay to identify small molecule agonists of the thyroid receptor (TR) signaling pathway (AID 743066; calls by dose curve)

SMILES	Potency [1]	Potency [2]	outcome [3]	Potency [4]	Potency [5]	Potency [6]	Potency [7]	Potency (Aromatase (Homo sapiens))	Potency [8]	Potency [9]
CC1=CCC(C(C)C)C=C1 (stereo not given)	inactive	inactive	inactive	inactive	inactive	inactive	inactive	inactive		
O=C(Cl)c1c(Cl)cccc1Cl		inactive	inactive	inactive	inactive	inactive	inactive	inactive	inactive	inactive
CCCC(=O)OCC		inactive	inactive	inactive	inactive	inactive	inactive	inactive	inactive	inactive
O=S1(=O)N=C(O)c2ccccc21	inactive		inactive				inactive	inactive		
CC[C@@H]1C[C@H](N(Cc2cc(C(F)(F)F)cc(C(F)(F)F)c2)C(C)=O)c2cc(C(F)(F)F)ccc2N1C(=O)OC(C)C		inactive	inactive	inactive	inactive	inactive			inactive	inactive
Cl/C(=C\n1cncn1)c1ccc(Cl)cc1Cl	inactive		inactive				inactive			inactive
CC(C)(C)c1cc(O)c(C(C)(C)C)cc1O	48.6 µM (active)	43.6 µM [inconclusive] (active)	inactive	inactive			inactive	21.7 µM (active)		
CC(C)(C)c1cc(CCC(=O)OCC(COC(=O)CCc2cc(C(C)(C)C)c(O)c(C(C)(C)C)c2)(COC(=O)CCc2cc(C(C)(C)C)c(O)c(C(C)(C)C)c2)COC(=O)CCc2cc(C(C)(C)C)c(O)c(C(C)(C)C)c2)cc(C(C)(C)C)c1O		inactive	inactive	0.0074 µM [inconclusive] (active)	4.11 µM (active)	inactive	inactive	inactive	inactive	inactive
NC[C@H]1O[C@H](O[C@H]2[C@H](O)[C@@H](O[C@H]3O[C@H](CO)[C@@H](O)[C@H](N)[C@H]3O)[C@H](N)C[C@@H]2N)[C@H](O)[C@@H](O)[C@@H]1O	inactive and 1.89 µM (active)		inactive			inactive	inactive	inactive		inactive
CC(C)CC=O		inactive	inactive	inactive	inactive	inactive	inactive	inactive	inactive	inactive
O=S1(=O)c2cccc3cccc(c23)N1CCCN1CCN(c2ccc(F)cc2)CC1	inactive			inactive			inactive	inactive		inactive
CC(=O)OCCc1ccccc1		inactive	inactive	inactive	inactive	inactive	inactive	inactive	inactive	inactive
CN1CCN(C2=Nc3ccccc3Sc3ccc(Cl)cc32)CC1	13.3 µM (active)		inactive				inactive	inactive		
COCCCCCCCCOCCC[Si](C)(O[Si](C)(C)C)O[Si](C)(C)C	inactive							19.3 µM (active)		inactive
O=c1[nH]cnc2ccccc12		inactive	inactive	inactive	inactive	inactive	inactive	inactive	inactive	inactive
CCN(CC)CCOC(=O)C1(c2ccccc2)CCCC1		inactive	inactive	inactive	inactive	inactive	inactive	inactive	inactive	inactive
CC(C)(C)C(=O)OCOP(=O)(COCCn1cnc2c(N)ncnc21)OCOC(=O)C(C)(C)C	inactive		inactive				inactive	inactive		inactive
c1ccc(-c2nc[nH]c2-c2ccccc2)cc1	inactive		inactive				inactive	inactive		inactive
O=C(O)Cc1cc(I)c(Oc2ccc(O)c(I)c2)c(I)c1	inactive		inactive				inactive	inactive		
Cc1occc1S	inactive	inactive	inactive	inactive	inactive	inactive	inactive	inactive		
Oc1ccc2c(c1)OCO2	inactive		inactive			inactive	inactive	inactive		inactive
Cc1cc(C)c(S(=O)(=O)O)cc1N=Nc1cc(S(=O)(=O)O)c2ccccc2c1O	34.4 µM (active)		inactive				54.5 µM (active)	inactive		inactive
COCCO	inactive	inactive	inactive	inactive	inactive	inactive	inactive	inactive		
CCCCCCOC(=O)CCC	inactive						inactive	inactive		

SMILES	Potency [1]	Potency [2]	outcome [3]	Potency [4]	Potency [5]	Potency [6]	Potency [7]	Potency (Aromatase (Homo sapiens))	Potency [8]	Potency [9]
Oc1ccc(Cc2ccccc2)cc1	inactive		inactive				inactive			inactive
CCOc1ccc(NC(=O)CC(C)=O)cc1	inactive		inactive				inactive	inactive		
CC(C)c1ccc2c(C(C)C)cc(C(C)C)c(S(=O)(=O)O)c2c1		inactive	inactive	inactive	inactive	inactive	inactive	inactive	63.2 µM (active)	inactive
O=C1CCCCCO1		inactive	inactive	inactive	inactive	inactive	inactive	inactive	inactive	inactive
O=[N+]([O-])c1cccc(Cl)c1Cl	inactive	inactive	inactive	inactive	inactive	inactive	inactive	inactive		
CC(=O)/C(C)=C/C1C(C)=CCCC1(C)C (stereo not given)	inactive	inactive	inactive	inactive	inactive	inactive	inactive	inactive		
C#CCOC(=O)[C@@H](C)Oc1ccc(Oc2ncc(Cl)cc2F)cc1	inactive		inactive	inactive	inactive	inactive	inactive	inactive		
Cc1cccc(OCCOc2cccc(C)c2)c1	inactive	inactive	inactive	inactive			inactive	inactive		
Cc1cc(O)ccc1N	30.8 µM (active)	inactive	inactive	inactive	inactive		inactive	54.8 µM (active)		
CCCCCCCCCC(=O)OCC		inactive		inactive		inactive	inactive	inactive	inactive	inactive
CC(C)CCCC(C)CCO (stereo not given)		inactive	inactive	inactive		inactive	inactive	inactive	inactive	inactive
CN1CCC(OC(c2ccccc2)c2ccccc2)CC1		inactive	inactive	inactive		inactive	inactive	inactive		inactive
O=S(=O)(O)c1ccc(O)c2ncccc12		inactive	inactive	inactive	inactive	inactive		inactive		inactive
CCN(CC)C(C)CN1c2ccccc2Sc2ccccc21 (stereo not given)		inactive	inactive	inactive	inactive	inactive	inactive	inactive		
O=C(CC(=O)c1ccccc1)c1ccccc1			inactive				inactive	inactive	inactive	inactive
CC(=O)O[C@H]1C[C@@H]2CC[C@@H]3[C@H](CC[C@@]4(C)[C@H]3C[C@H]([N+]3(C)CCCCC3)[C@@H]4OC(C)=O)[C@@]2(C)C[C@@H]1N1CCCCC1		inactive	inactive	inactive	33.5 µM (active)	inactive	inactive	inactive		
CC(Cc1cccc(C(F)(F)F)c1)NCCOC(=O)c1ccccc1 (stereo not given)			inactive				inactive	29.8 µM (active)		
CC1CCc2cc(F)cc3c(=O)c(C(=O)O)cn1c23 (stereo not given)			inactive				inactive		inactive	inactive
CCOc1ccc2[nH]cc(C(=O)NCc3ccccc3)c(=O)c2n1		inactive	inactive	inactive			inactive	61.1 µM (active)		inactive
CN(C)CC[C@@H](c1ccc(Br)cc1)c1ccccn1		inactive	inactive	inactive	inactive	inactive	inactive			
CCC(C)N(C)C(=O)c1cc2ccccc2c(-c2ccccc2Cl)n1 (stereo not given)			inactive	inactive	inactive	inactive	inactive		35.2 µM (active)	inactive
CCCCC(CC)COCCCN (stereo not given)		inactive	inactive	inactive		inactive	inactive	inactive		inactive
CC(C)(C)c1ccc(S)cc1			inactive	inactive			inactive	inactive	inactive	inactive
Oc1ccc(Sc2ccc(O)cc2)cc1			inactive	18.2 µM [inconclusive] (active)	0.51 µM (active)	inactive	inactive	inactive	51 µM (active)	inactive

SMILES	Potency [1]	Potency [2]	outcome [3]	Potency [4]	Potency [5]	Potency [6]	Potency [7]	Potency (Aromatase (Homo sapiens))	Potency [8]	Potency [9]
CC(C)(C)c1cc(CO)cc(C(C)(C)C)c1O				inactive		69.9 µM (active)	inactive		62.3 µM (active)	inactive
CC1(C)CCC(C)(C)c2cc(NC(=O)c3ccc(C(=O)O)cc3)ccc21			inactive				inactive		21.1 µM (active)	inactive
O=C1[C@H](CC[C@H](O)c2ccc(F)cc2)[C@@H](c2ccc(O)cc2)N1c1ccc(F)cc1		inactive	inactive	inactive	inactive	inactive	inactive	inactive		inactive
O=C(O)Cn1c(C(=O)Nc2nc(-c3ccccc3Cl)cs2)cc2ccccc21		inactive		inactive	inactive	inactive	inactive	inactive	26.6 µM (active)	inactive
CC(=O)c1c(C)c([N+](=O)[O-])c(C(C)(C)C)c([N+](=O)[O-])c1C			inactive				inactive	inactive		inactive
CCCOc1ccc2nc(NC(=O)OC)[nH]c2c1		inactive	inactive		inactive	inactive	inactive	inactive	0.422 µM (active)	inactive
CCN1CCC[C@H]1CNC(=O)c1c(OC)ccc(Br)c1OC		inactive	inactive	inactive	inactive	inactive	inactive	inactive		
c1ccc(OCc2ccc(CCCN3CCOCC3)cc2)cc1		inactive	inactive	inactive	inactive		inactive	inactive	21.1 µM (active)	inactive
O=C(O)/C=C/c1cnc[nH]1			inactive				inactive	inactive	inactive	inactive
CC(C)NCC(O)c1cc(O)cc(O)c1 (stereo not given)			inactive			inactive	inactive	inactive		
N#Cc1cc2ccccc2c2ccccc12			inactive	inactive	inactive	inactive	inactive	inactive	inactive	inactive
C=CC(C)(CCC=C(C)C)OC(=O)c1ccccc1 (stereo not given)			inactive				inactive			inactive
COc1ccc(C(C)=O)cc1				inactive	44.6 µM (active)	inactive	inactive	inactive	inactive	inactive
CCCCCCCC/C=C\CCCCCCCC(N)=O			inactive				inactive	inactive	inactive	inactive
CCN(CC)CCOc1ccc2c(c1)C(=O)c1cc(OCCN(CC)CC)ccc1-2			inactive					inactive		inactive
CC(=O)c1ccc2c(c1)[C@H](NC(=O)c1ccc(F)cc1)[C@@H](O)C(C)(C)O2			inactive				inactive	inactive	inactive	inactive
Cc1cc(CC(=O)O)c(C)n1-c1ccc(Cl)cc1			inactive				inactive	inactive		inactive
Cc1ccc2c(ccc3ccccc32)c1			inactive	inactive			inactive	inactive		
CC(=O)OC/C=C/c1ccccc1			inactive				inactive	inactive	inactive	inactive
COc1cc(C(C)(C)C)c(O)c(C(C)(C)C)c1			inactive				inactive			inactive
O=[N+]([O-])c1cc[n+]([O-])cc1			inactive	inactive			inactive			inactive
COC(Cc1ccccc1)OC			inactive	inactive		inactive	inactive	inactive	inactive	inactive
COc1ccc2[nH]c(S(=O)Cc3ncc(C)c(OC)c3C)nc2n1 (stereo not given)		inactive	inactive		inactive	inactive	inactive	inactive		inactive
CNCC[C@@H](Oc1ccccc1C)c1ccccc1		inactive	inactive	inactive	inactive	inactive	inactive	inactive	23.7 µM (active)	

— PubChem BioAssay (Tox21)
